35 compounds from PubChem BioAssay AID743060 (The Scripps Research Institute Molecular Screening Center, 2013) can be followed below.

Where “and” joins values, the source holds several entries; their conditions need not be identical. Equal values may be shown once.

A short description of the experiment: inhibitors of T. brucei MetRS aminoacylation, late-stage follow-up, biochemical, radioactivity, round 1 (AID 743060). To be noted: purified enzyme, radiolabel aminoacylation, scintillation, 2 h; at 1 µM; stronger effect = higher value.
By inhibition is commonly meant the relative decrease from the control value, in per cent. On to `COc1ccccc1NC(=O)CSc1nnc2c(n1)[nH]c1ccc(C)cc12`, for which the inhibition worked out at 19.1%. For `CNC(=S)N(CCc1ccccc1)C1CC(=O)N(c2ccc(Br)cc2)C1=O` (stereo not given), the inhibition is 96.6%. The same measure for `Cc1ccc2[nH]c3nc(SCC(=O)Nc4ccc(C(F)(F)F)cc4)nnc3c2c1`: 21.3%; for `O=C(NCc1nc2ccccc2[nH]1)C1=C[C@H](C2CC2)C[C@H](OCc2ccc(CO)cc2)O1`: -3.3%. On to `O=C(Cn1cc(C(=O)c2ccccc2)c2ccccc21)Nc1cccc(C(F)(F)F)c1`, for which the inhibition worked out at 22%. For `O=C1CC(N(CCc2ccccc2)C(=S)Nc2ccccc2)C(=O)N1c1ccc(Br)cc1` (stereo not given) the value was 84.2%. Consider `O=C(NCc1nc2ccccc2[nH]1)C1=C[C@H](c2ccc3c(c2)OCO3)C[C@H](OCCCCO)O1`, for which the inhibition was 5.68%. For the compound `O=C(NCc1nc2ccccc2[nH]1)C1=C[C@H](c2ccccc2)C[C@H](OCc2ccc(CO)cc2)O1`, the inhibition amounted to 7.32%. Take `CCC(=O)c1cn(CC(=O)Nc2cccc(C(F)(F)F)c2)c2ccccc12`: the inhibition is -3.8%. On to `COc1ccc(NC(=O)C2CC(=O)n3c(nc4ccccc43)N2)cc1` (stereo not given), for which the inhibition is -18.5%.

In the case of `CC1Cc2ccccc2N1C(=O)Cn1cc(C(=O)C(=O)N2CCOCC2)c2ccccc21` (stereo not given), the inhibition was -6.83%. With `COc1cccc(NC(=O)C2CC(=O)n3c(nc4ccccc43)N2)c1` (stereo not given), the inhibition came to 5.53%. With `O=C(Cn1cc(C(=O)C(=O)N2CCOCC2)c2ccccc21)NCc1ccccc1`, the inhibition was -0.16%.

Regarding `O=C(NCCc1nc2ccccc2[nH]1)c1ccc(Cl)cc1`, the inhibition was determined as 20.1%.

Regarding `O=C(NCc1nc2ccccc2[nH]1)C1=C[C@H](c2ccc(Br)cc2)C[C@H](OCCCCO)O1`, the inhibition was 51.6%. In the case of `O=C(NCc1nc2ccccc2[nH]1)C1=C[C@@H](c2csc3ccccc23)C[C@@H](OCCCCO)O1`, the inhibition is 20.6%.

Take `CCOC(=O)N1CCC(Nc2c(Nc3ccc(F)cc3)c(=O)c2=O)CC1`: the inhibition came to 28.4%. In the case of `C[C@H](O)[C@@H]1C(=O)N2CCc3c([nH]c4ccccc34)[C@@H]2C[C@@H]1N(C)Cc1ccc2c(c1)OCO2`, the inhibition is 1.98%. For the compound `O=C(CC=NOCc1ccc([N+](=O)[O-])cc1)Nc1ccc(Br)cc1`, the inhibition turned out to be 32.2%. For `CCO[C@@H]1OC(C(=O)NCc2nc3ccccc3[nH]2)=C[C@H](c2ccc(Br)cc2)[C@H]1CCCO` the value was 6.72%; for `CC(C)(C)[C@@H]1C=C(C(=O)NCc2nc3ccccc3[nH]2)O[C@H](OCc2ccc(CO)cc2)C1`, 30.8%. Take `Clc1ccc(-c2nnc(SCc3nc4ccccc4[nH]3)o2)c(Cl)c1`: the inhibition is 75.3%. With `CCc1ccc2c(c1)c1nnc(SCC(=O)Nc3ccc4c(c3)OCO4)nc1n2C`, the inhibition was -1.63%. Regarding `Cc1cccc2[nH]c(C3CCCN(C(=O)c4cccc5cccnc45)C3)nc12` (stereo not given), the inhibition is -3.03%.

As to `O=C(NCCc1nc2ccccc2[nH]1)c1c(F)cccc1F`, the inhibition is 2.62%. `CCN(C(=O)Cn1cc(C(=O)C(=O)N2CCOCC2)c2ccccc21)c1ccccc1`: the inhibition is -19.2%. For `O=C(Cn1cc(C(=O)C2CC2)c2ccccc21)Nc1cccc(C(F)(F)F)c1`, the inhibition stood at 3.65%.

As to `O=C(CC=NOCc1ccc([N+](=O)[O-])cc1)Nc1ccc(Cl)cc1`, the inhibition is 28.6%. Consider `O=C(CCC(=O)Nc1cccc([N+](=O)[O-])c1)NN=Cc1cccs1`, for which the inhibition worked out at 6.25%. For `Cc1cccc(C(=O)NCCc2nc3ccccc3n2CCOc2ccccc2)c1` the value was 1.66%. As for `Cn1c(CCNC(=O)c2ccc(Cl)cc2)nc2ccccc21`, the inhibition came out at 10.9%. Regarding `O=C(CSc1nnc2c(n1)[nH]c1ccc(Br)cc12)NCc1ccccc1`, the inhibition was determined as 79.8%. For `CC(=O)N(CCc1ccccc1)C1CC(=O)N(c2ccc(Cl)cc2)C1=O` (stereo not given) the value was -16.2%; for `CC(=O)c1c[nH]c(C(=O)NCc2cccc(C(F)(F)F)c2)c1`, 44.6%. For `O=C(Nc1ccc(F)c(Cl)c1)C1CC(=O)n2c(nc3ccccc32)N1` (stereo not given), the inhibition was 44.9% and 55.3%.
